Screens (PubChem)
Pin1 inhibitor = human Pin1 inhibition. Q13526. Pin1 FP peptide displacement, HiFluor488, 10 min. Potency, µM (series often up to 115 µM), actives largely listed as inhibitors. 390,000 compounds, 0.009% hits. AID 504891; active = well fitted inhibition curve with a large enough effect in the polarisation, with a control signal flat, not every such curve was filed as active; inconclusive = small, poorly fitted or top-dose-only effect, or effect the other way, or a change in a side signal; inactive = no such curve, though single readings can be large or run the other way; the % refers to the polarisation
Target sequence (Q13526 whole entry, looked up): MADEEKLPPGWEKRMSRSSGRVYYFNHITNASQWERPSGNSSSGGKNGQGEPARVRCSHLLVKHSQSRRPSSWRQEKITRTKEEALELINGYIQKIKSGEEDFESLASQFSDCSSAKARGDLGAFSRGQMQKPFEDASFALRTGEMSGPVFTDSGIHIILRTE
Nrf2 inh = inhibitors of Nrf2 signaling. A549 ARE-Fluc reporter, luciferase luminescence, 18-24 h. Potency, µM (titrated, usually from 46 µM), actives largely listed as inhibitors. 360,000 compounds, 2.1% hits. AID 504444; also: nearly all actives have a fitted effect of over 60% in size
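Reporter: ARE-Fluc in A549. Exposure: 18-24 h, 37 °C, 5% CO2, 5% FBS OPTI-MEM. Readouts: fluorescent cytotoxicity (CellTiter-Fluor), then luminescent Nrf2 signal after BugLite.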
Nrf2 activator = Nrf2 pathway activation; Potency, µM (top dose mostly 46.1 µM), actives largely listed as activators; 410,000 compounds, 0.31% hits; AREc32 ARE-luciferase reporter (MCF7-derived line), luminescence, 24 h; also: nearly all actives have a fitted effect of over 65% in size
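Luminescent ARE reporter assay in AREc32_Fluc cells: overnight plating at 37 deg C, 24 hr compound incubation, Steady-Glo added, 30 min RT before reading.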
A549 tox-1 = A549 cytotoxicity, counter-screen for Nrf2 inhibitors; 390,000 compounds, 0.16% hits; Potency, µM (doses to about 46 µM), actives largely listed as inhibitors; A549 ARE-Fluc cells, CellTiter-Fluor viability, 18-24 h
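Cytotoxicity counterscreen: CellTiter-Fluor fluorescence was measured in A549 ARE_Fluc cells after 18-24 h of compound exposure in a concentration series. The subsequent BugLite luminescent read reports ARE-luciferase activity.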
FLuc counter 3 = blocks purified firefly luciferase in Nrf2 counterscreen; shares compounds with Nrf2 inh; purified firefly luciferase, luminescence inhibition; Potency, µM (titrated, usually from 57.5 µM), actives largely listed as inhibitors; 1,400 compounds, 4% hits; also: nearly all actives have a fitted effect of over 65% in size
Target sequence (P08659 whole entry, looked up): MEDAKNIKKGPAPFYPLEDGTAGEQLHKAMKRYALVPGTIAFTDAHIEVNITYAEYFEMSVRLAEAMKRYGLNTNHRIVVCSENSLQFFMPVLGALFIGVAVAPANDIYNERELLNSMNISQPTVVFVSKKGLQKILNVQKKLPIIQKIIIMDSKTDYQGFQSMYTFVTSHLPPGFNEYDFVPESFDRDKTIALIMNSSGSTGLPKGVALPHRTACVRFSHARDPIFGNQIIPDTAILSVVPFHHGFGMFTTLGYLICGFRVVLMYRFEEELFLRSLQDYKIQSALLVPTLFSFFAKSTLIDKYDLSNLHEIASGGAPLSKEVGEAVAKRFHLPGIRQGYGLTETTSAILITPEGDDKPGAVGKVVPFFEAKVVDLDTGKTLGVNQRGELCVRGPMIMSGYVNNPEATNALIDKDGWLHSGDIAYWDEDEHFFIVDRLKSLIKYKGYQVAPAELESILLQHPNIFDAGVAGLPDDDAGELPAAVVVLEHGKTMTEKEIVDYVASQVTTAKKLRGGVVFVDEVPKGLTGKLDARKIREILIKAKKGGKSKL
A549 tox-2 = A549 cytotoxicity, Nrf2 inhibitor counterscreen; shares compounds with Nrf2 inh; A549 ARE-Fluc cells, cytotoxicity counterscreen; Potency, µM (titrated, usually from 46.1 µM), most hits filed as inhibitors; 1,400 compounds, 2% hits;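 also: cells exposed to compounds for 18 to 24 hours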
ARE-Fluc inh = Nrf2 inhibition confirmed, A549 ARE-luciferase. A549 ARE-firefly luciferase reporter, luminescence. 1,400 compounds, 74% hits. AID 720524. shares compounds with Nrf2 inh. Potency, µM (top dose mostly 46.1 µM), most hits filed as inhibitors; also: nearly all actives have a fitted effect of over 65% in size
Numbers stand for hits; 0 = inactive; ? = inconclusive; - = no result given; ! = not confirmed by another sample; [ ] = another dose, or the depositor's remark. Sampled rows, rich in hits. Any-hit rate of the full collection: about 2.2%. Unless noted, calls follow the shape of the dose curve; as a rule, active = well fitted curve in the direction sought with a large enough effect; inconclusive = small, poorly fitted or top-dose-only effect, or another doubt; inactive = no such curve, though single readings can be large; an effect the other way counts as inactive or inconclusive.

SMILES	Pin1 inhibitor	Nrf2 inh	Nrf2 activator	A549 tox-1	FLuc counter 3	A549 tox-2	ARE-Fluc inh
COc1ccc(-n2cc(-c3ccc4c(c3)OCO4)n(CC(=O)Nc3cc(Cl)ccc3C)c2=O)cc1	0	?	0	0	-	-	-
NNc1nc2sc3c(c2c(=O)n1Cc1ccccc1)CCC3	0	0	0	0	-	-	-
O=C(CSC1=NCCS1)Nc1ccc(S(=O)(=O)NC2CCCCC2)cc1	0	0	0	0	-	-	-
CCOc1cc(/C=C/c2ccc3cccc([N+](=O)[O-])c3n2)ccc1OCC(=O)N(C)C	0	?	0	0	-	-	-
CCC(=O)[C@@]1(C)[C@H](C)C[C@H]2[C@@H]3CCC4=CC(=O)C=C[C@]4(C)[C@H]3[C@@H](O)C[C@@]21C	0	0.016µM	0	0	0	0	0.018µM
Clc1ccc(OCCN2CCN(c3ncnc4sccc34)CC2)cc1	0	0.26µM	0	0	0	0	0.46µM
CCOC(=O)N1CCN(C(=O)c2ccc(Cn3c(=S)[nH]c4ccc(Br)cc4c3=O)cc2)CC1	0	4.1µM	0	?	0	?	8.2µM
Cc1nc2ccc(NS(=O)(=O)c3ccc(F)c(C)c3)cc2[nH]1	0	8.2µM	0	0	0	0	5.8µM
Cc1cccc(-c2nc(CN3CCCC(C(=O)N4CCN(c5cc(Cl)ccc5C)CC4)C3)c(C)o2)c1 (stereo not drawn)	0	0	0	0	-	-	-
CC1CCN(c2c(NCc3ccc(C(=O)N4c5ccccc5CC4C)cc3)c(=O)c2=O)CC1 (stereo not drawn)	0	9.2µM	0	0	0	0	2.06µM
O=C(NCC1CC1)c1ccc2nc(-c3ccoc3)c(-c3ccoc3)nc2c1	0	0	-	0	-	-	-
CCCC(=O)Nc1nc(-c2ccc3c(c2)CCN3S(C)(=O)=O)cs1	0	8.2µM	0	0	?	0	?
COc1cc(-c2nc(C(=O)NC3CCN(Cc4ccccc4)CC3)cc3c2[nH]c2ccccc23)cc(OC)c1OC	0	0	0	0	-	-	-
CC[C@H](C)[C@@H](C(=O)NCCCCCCCCCCC(=O)N1CCN(C(=O)OC(C)(C)C)CC1)n1cc(CCCCCNC(=O)OC(C)(C)C)nn1	0	5.8µM	0	0	0	0	7.3µM
COc1ccc(Nc2cc(C(=O)NCCCN(C)Cc3ccccc3)c3ccccc3n2)cc1OC	0	-	0	0	-	-	-
CC(=NNC(=S)N1CCCCC1)c1ccccn1	-	-	0	-	-	-	-
CC(NNC(=S)N1CCN(c2ccccn2)CC1)c1nccc2ccccc12 (stereo not drawn)	0	5.8µM	0	?	0	?	?
O=C(Cc1ccccc1)NC(NC(=S)Nc1cc(Cl)ccc1Cl)C(Cl)(Cl)Cl (stereo not drawn)	0	?	0	0	-	-	-
O=C(O)CCSc1nc2ccccc2n1-c1ccccc1	0	5.8µM	0	0	0	0	5.8µM
CC(=O)OCC(=O)[C@@]1(O)CC[C@H]2[C@@H]3C[C@H](C)C4=CC(=O)C=C[C@]4(C)[C@H]3[C@@H](O)C[C@@]21C	0	0.052µM	0	0	0	0	0.052µM
O=C(/C=C/c1ccccc1)NC(NC(=S)Nc1ccc(Cl)cc1)C(Cl)(Cl)Cl (stereo not drawn)	0	6.5µM	0	?	?	?	5.2µM
Cc1cc(/C=C\c2ccc3cc(N(C)C)ccc3[n+]2C)c(C)n1-c1ccccc1	?	1.16µM	0	5.8µM	?	7.31µM	1.3µM
COc1ccc(OC)c(CCNC(=O)C(C)n2nc(C)c3c(C)n(-c4ccccc4)nc3c2=O)c1 (stereo not drawn)	0	0	0	0	-	-	-
Cc1ccc(Cl)cc1Nc1sc(C(=O)c2ccccc2)c(N)c1S(=O)(=O)c1ccccc1	0	?	0	0	-	-	-
COc1ccc(CCNc2cc(N3CCN(C(=O)c4ccccc4F)CC3)ccc2[N+](=O)[O-])cc1OC	?	2.1µM	0	?	0	0	6.5µM
SMILES	Pin1 inhibitor	Nrf2 inh	Nrf2 activator	A549 tox-1	FLuc counter 3	A549 tox-2	ARE-Fluc inh
CCOC(=O)N1CCN(c2ccc(S(=O)(=O)N3CCOCC3)cn2)CC1	0	?	0	0	-	-	-
O=S(=O)(c1ccc2c(c1)OCCO2)N1CCN(c2ncnc3sccc23)CC1	0	2.31µM	0	0	0	0	-
CCN1CCN(CCNC(=O)c2ccc(/C=C3\Sc4ccccc4N(Cc4ccccc4F)C3=O)cc2)CC1	?	0	0	0	-	-	-
COc1cc(CNc2ccc(C(=O)O)cc2)cc(Br)c1OCC(=O)NC(C)(C)C	0	?	0	0	-	-	-
Cc1sc2ncnc(NC3CCN(Cc4ccccc4)CC3)c2c1C	0	4.61µM	0	?	0	0	5.8µM
CSc1ccc(CCNc2ncnc3onc(-c4ccc(Cl)cc4)c23)cc1	0	9.2µM	0	0	0	0	?
O=S(=O)(c1ccc(C(F)(F)F)cc1)N1CCN(c2nc(-c3ccccc3)nc3ccccc23)CC1	0	0	-	0	-	-	-
CCCC[C@@H]1CCCO[C@@](C(=O)NCCOC)(C(F)(F)F)C1	0	0	-	0	-	-	-
Cc1cc(C)c(S(=O)(=O)NCCc2cc3ccc(C)c(C)c3[nH]c2=O)c(C)c1	0	?	0	0	-	-	-
CCN1/C(=C\c2ccc3cc(C)ccc3[n+]2CC)Sc2cc(C)c(C)cc21	0	8.2µM	0	?	0	?	1.84µM
Cc1nn(C(C)C(=O)Nc2cccc(F)c2)c(=O)c2c1sc1ccccc12 (stereo not drawn)	0	0	0	0	-	-	-
COc1ccccc1NS(=O)(=O)c1cccc(C(=O)NC2CCN(Cc3ccccc3)CC2)c1	0	2.3µM	0	?	0	0	?
CCN(Cc1cccc(S(=O)(=O)O)c1)c1ccc(C(=C2C=CC(=[N+](CC)Cc3cccc(S(=O)(=O)O)c3)C=C2)c2ccc(O)cc2S(=O)(=O)O)cc1	-	-	-	-	9.5µM	?	8.2µM
Cc1ccccc1OCCn1c(C)nc2ccccc21	0	8.2µM	0	0	0	0	?
COc1ccccc1C(=O)Nc1ccc2nc(SCC(=O)N(C)c3ccccc3)sc2c1	0	0	0	0	-	-	-
CCc1ccccc1NS(=O)(=O)c1ccc2c(c1)CC(=O)N2	0	0	0	0	-	-	-
CCOc1ccc2[nH]c(C(=O)N/N=C/c3ccc(OC)cc3)cc2c1	0	0	0	0	-	-	-
Cc1nc2c(-c3ccccc3)c(C)[nH]n2c(=O)c1Cc1ccc(C(C)C)cc1	0	4.61µM	0	?	0	0	5.8µM
Cc1c(C(=O)Nc2ccc3c(c2)OCCO3)sc2nc(-c3ccccc3)cn12	0	6.51µM	0	?	?	0	20.6µM
Cc1ccc(CN2C(=O)N/C(=C\c3cccn3-c3cccc(C(=O)O)c3)C2=O)cc1	0	2.6µM	0	?	0	0	0
COc1ccc(C2(CNC(=O)C(=O)Nc3ccc(C)c(Cl)c3)CCCC2)cc1OC	0	0	0	0	-	-	-
Cc1cc2cc(C(c3nnnn3CC3CCCO3)N3CCCc4ccccc43)c(=O)[nH]c2cc1C (stereo not drawn)	0	?	0	0	-	-	-
O=C1CC(c2ccco2)Cc2[nH]c(=O)c(C(=O)Nc3ccccc3)cc21 (stereo not drawn)	-	-	-	-	0	0	?
OCC1OC(n2cnc3c(NCc4ccco4)ncnc32)C(O)C1O (stereo not drawn)	0	7.3µM!	?	?	0	0	4.1µM
O=C(Nc1ccc2c(c1)OCCO2)c1cccc2nc3ccccc3nc12	?	2.6µM	0	21µM	?	12µM	-
CCn1c(C)cc(C(=O)CN2C(=O)c3ccccc3S2(=O)=O)c1C	0	3.7µM	0	0	8.5µM	0	-
O=[N+]([O-])c1ccc(S(=O)(=O)CC2CSc3nc4ccccc4n32)cc1 (stereo not drawn)	0	5.17µM	0	0	0	?	2.06µM
